Assay outcomes: PubChem BioAssay, several laboratories
Hits are enriched below; roughly 2% of the tested compounds scored in any of these assays.
PG9 Ab binder: binders of HIV-1 gp120 antibody PG9, primary screen, biochemical, TR-FRET | hit rate 0.43% among 360,000 | TR-FRET gp120-PG9 antibody binding | HIV-1 gp120 / PG9 antibody interaction | inhibition, % at 6.7 µM; in the data active = inhibition above about 8.5%
Granule exo inh: LAMP-1 surface exposure blockers, TALL-104 cells – cell-based, flow cytometry, MLPCN library, primary screen | AID 651702, 2012 | TALL-104 LAMP-1 surface exposure; cells stimulated with thapsigargin and PMA | inhibition, % at 10 µM | hit rate 0.66% among 360,000;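 active = inhibition above about 55%, limit read from the data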
VLA-4 inh: inhibition in human VLA-4 binding assay, primary screen, VLA-4 allosteric modulator project, MLPCN library, flow cytometry, VLA-4 expressing cells. Integrin alpha-4 (Homo sapiens), P13612. ligand binding flow cytometry. inhibition, % (about 7 µM as worked out from the volumes in the protocol). hit rate 0.2% among 330,000. AID 2557, 2010; in the data active = inhibition above about 50%
NR1D1 modulator: modulators of Rev-erb alpha DNA binding, primary screen, biochemical, FITC-DNA, fluorescence polarization, uHTS; Nuclear receptor subfamily 1 group D member 1 (Homo sapiens), P20393; Rev-erbα–FITC-DNA binding, 90 min; activity, % at 10 µM; hit rate 0.79% among 370,000;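 active = activity above about 14%, limit read from the data; passing the limit was not always enough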
ABCB6 inh 2: ABCB6 transporter inhibitors, primary screen, K562-ABCB6 cells, flow cytometry, MLPCN library; ATP-binding cassette sub-family B member 6 (Homo sapiens), Q9NP58; K562-ABCB6 porphyrin accumulation, 1 h; hits give low values; fluorescence ratio to DMSO, % at 10 µM; hit rate 0.19% among 360,000; AID 602162, 2011;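 active = fluorescence ratio to DMSO below 75%, the collection mean minus 3 SD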;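 also: signal is porphyrin accumulated inside mitochondria; lower ratio means ABCB6 inhibition with less porphyrin fluorescence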
Numbers stand for hits; n = inactive; x = no result shown.

SMILES	PG9 Ab binder	Granule exo inh	VLA-4 inh	NR1D1 modulator	ABCB6 inh 2
COc1cc(C=C(C(C)=O)C(C)=O)ccc1O	n	n	n	n	n
COc1ccc(N(CC(=O)Nc2c(C)n(C)n(-c3ccccc3)c2=O)S(=O)(=O)c2ccc(F)cc2)cc1	n	n	n	n	n
O=C(NCCc1ccccc1)C(c1cccs1)N(C(=O)CCl)c1ccc(Cl)cc1 (stereo not drawn)	n	n	n	n	33
COc1ccc(CCNC(=O)c2ccc3c(c2)N(Cc2ccccc2)CCS3)cc1OC	n	n	n	n	n
COc1ccccc1N(C(C)=O)C1=C(Cl)C(=O)c2ccccc2C1=O	n	60	x	n	n
Cc1cc2c(cc1C)-c1c(ssc1=Nc1ccc(S(N)(=O)=O)cc1)C(C)(C)N2	n	67	n	n	n
O=C(N/N=C\c1c(O)ccc2ccccc12)c1cncc(Br)c1	n	80	n	n	n
Cc1ccc(SC[C@H](CC(C)C)N2CCN(CCc3ccccc3)CCC2=O)cc1	n	n	x	n	n
O=C1CSc2ccc(C(=O)N3CCCC(C(=O)N4CCOCC4)C3)cc2N1 (stereo not drawn)	x	x	x	n	x
Cc1cc(C)c(O)c(-c2cc(C(=O)NCCc3ccc(S(N)(=O)=O)cc3)[nH]n2)c1	n	63	n	n	n
Brc1ccc2c(c1)OCCOCCOc1cc(Br)ccc1OCCOCCOCCO2	x	60	n	x	n
COC(=O)[C@]12C[C@H](CC(=O)NCCCCc3ccccc3)C(=O)N(CCC3=CCCCC3)C1=C[C@H](C(C)C)O[C@@H]2C1CC1	x	x	x	n	x
Cc1cccc(C)c1NC(=O)c1sccc1SCc1cccc(C(F)(F)F)c1	x	66	n	n	n
CN(C)c1ncnc2c1ncn2[C@H]1CN(Cc2ccncc2)C[C@@H](CO)O1	n	n	x	n	n
Cc1cc(N2CCCC2)c(F)cc1/C=C\[N+](=O)[O-]	n	74	x	n	n
COc1ccc(Cl)cc1NC(=O)CN(C)C(=O)C12CC3CC(CC(Cl)(C3)C1)C2	n	n	n	n	n
CCCCNC(=O)C[C@H]1C[C@@]2(C(=O)OCC)CCCC3=C2N(CCC3)C1=O	x	x	x	n	x
COc1ccc(NC(=O)c2cc3ccc(O)cc3o/c2=N\O)cc1	n	66	n	n	n
C=Cc1ccc(C(=O)N(Cc2ccc(F)cc2)C(C(=O)N(C)C2CCCC2)c2ccc(OC)c(OC)c2)cc1 (stereo not drawn)	x	x	x	n	x
COc1cc(CNc2ncnc3c2[nH]c2ccc(C)cc23)cc(OC)c1	n	56	n	n	n
COc1cc(CN2CCN(c3ncc(Cc4ccccc4)cn3)CC2)cc(OC)c1	n	x	x	n	x
COc1cc2cnncc2cc1OC	n	n	n	n	n
C[C@H](O)[C@@H]1CN2CCc3c([nH]c4cccc(-c5ccccc5)c34)[C@@H]2C[C@@H]1N(C)C(=O)C1CCCCC1	x	x	x	n	x
CCN(CC)S(=O)(=O)c1cccc(C(=O)OCC(=O)c2ccc3c(c2)NC(=O)CO3)c1	n	n	n	n	n
O=C(NCc1ccco1)C1CCCN(S(=O)(=O)c2ccccc2F)C1 (stereo not drawn)	x	x	x	n	x
SMILES	PG9 Ab binder	Granule exo inh	VLA-4 inh	NR1D1 modulator	ABCB6 inh 2
Cc1cc(O)c(-c2cc(C(=O)NCCc3ccc(S(N)(=O)=O)cc3)[nH]n2)cc1C	n	n	n	n	n
CCCCOCCCNC(=O)C[C@H]1C[C@@]2(C(=O)OC)C(=C[C@H](C(C)(C)C)O[C@@H]2C)N(Cc2ccc3c(c2)OCO3)C1=O	n	x	x	n	x
COc1cc(OC)c(C(=O)C=Cc2ccc(OC)c(OC)c2)c(OC)c1	n	73	x	n	n
O=C(c1ccccc1)n1ccc2ccc(-c3ccc4ccn(C(=O)c5ccccc5)c4c3)cc21	x	x	x	n	x
Cc1ccc(CNC[C@@]23CO[C@H](c4ccc(Cl)cc4)N2[C@@H](c2ccc(Cl)cc2)SC3)o1	x	x	x	n	x
COc1ccc(CNC(=O)N2CCN(c3cccc(C)c3C)CC2)cc1OC	n	n	n	n	n
CCC(C(=O)OCC(=O)Nc1ccc(SC(F)F)cc1)c1ccccc1 (stereo not drawn)	n	73	x	n	n
Cc1cc2c(cc1CC(=O)c1sccc1S(=O)(=O)Nc1onc(C)c1Cl)OCO2	x	x	x	n	x
O=C(C#Cc1cccc([N+](=O)[O-])c1)c1ccccc1	x	70	n	x	n
COc1cccc(-c2cc(=O)c3cc(NC(=O)c4ccc(N(C)C)cc4)ccc3[nH]2)c1	x	x	n	x	x
C[C@H]1CN(c2ccc(N3CCNC[C@@H]3C)cc2C#N)CCN1Cc1ccccc1	n	x	x	n	x
CC(=O)N/C(=N/c1nc(C)cc(C)n1)Nc1ccc(C)cc1C	n	66	n	n	n
O=C1C(Cl)=C(Nc2ccc(O)cc2)C(=O)c2ccccc21	n	70	n	n	66
COC(=O)[C@]1(C)CN(C(=O)OC(C)(C)C)C2=C1C(=O)C[C@](C)(C(=O)OC(C)(C)C)C2	x	x	x	n	x
Nc1c(C(=O)Nc2ccccc2)sc2nc3c(c(-c4ccco4)c12)CCCC3	n	n	n	n	n
COc1ccc(CN2C3=N[C@H](c4ccccc4)CC(=O)N3/C(=C\c3ccccc3)C2c2ccco2)c(OC)c1 (stereo partly drawn)	x	x	x	n	x
COc1ccc(-n2c(SCC(=O)NCCC(C)C)nc3ccsc3c2=O)cc1	n	n	n	n	n
COc1ccc2o/c(=N\O)c(C(=O)Nc3ccccc3OC)cc2c1	n	64	n	n	n
CC(C)c1[nH]nc2c1C(c1cccc(C(F)(F)F)c1)N(Cc1ccccc1)C2=O (stereo not drawn)	n	x	x	n	x
CCN1C(c2ccccc2)=C(c2ccccc2)S/C1=C/C=C1\SC(=S)N(C)C1=O	n	59	x	n	n
COc1ccc(C(=O)Nc2nnc(C)s2)cc1S(=O)(=O)N1CCOCC1	n	n	n	n	n
CCNc1nc(C)nc2c1oc1ccccc12	n	n	n	n	67
O=C(CCl)Nc1cccc(Oc2cnccn2)c1	n	n	n	n	7.0
COC(=O)c1cccc(Cn2ccc3ccc(-c4ccc5ccn(C(=O)c6ccccc6)c5c4)cc32)c1	x	x	x	n	x
Cc1c(C=O)c2cc(OCc3ccccc3)ccc2n1C	n	69	n	n	n
SMILES	PG9 Ab binder	Granule exo inh	VLA-4 inh	NR1D1 modulator	ABCB6 inh 2
CCn1nc([N+](=O)[O-])c(C(C#N)c2nc3cc(C(F)(F)F)ccc3s2)c(Cl)c1=O (stereo not drawn)	n	83	n	n	n
CCCCCCC(=O)N(O)C1CC(=O)N(c2ccc(Br)cc2)C1=O (stereo not drawn)	n	103	n	n	n
O=C(Cn1c(-c2cncs2)nc2ccccc21)NCc1cccs1	x	x	x	n	x
CC1CCc2c(sc(Nc3nc4c(F)cccc4s3)c2C(N)=O)C1 (stereo not drawn)	n	85	n	n	n
Cc1ccc(NC2=C(Cl)C(=O)c3ccccc3C2=O)cc1	n	74	n	n	n
O=C1c2ccccc2C(=O)c2c([N+](=O)[O-])ccc(O)c21	n	59	n	n	n
